Reference: PubChem BioAssay AID651965 (National Center for Advancing Translational Sciences (NCATS), 2013)
In all, about 340,000 compounds went through this assay and about 6,400 (1.9%) were called active. About 4% were inconclusive and are not listed. Calls come from the whole dose curve; as a rule, active = well fitted falling curve with a large enough effect; inconclusive = small, poorly fitted or top-dose-only effect; inactive = no such curve, though single readings can be large or run the other way. The sample as a whole holds a higher share of actives than the screen did.

What follows are molecules tested against ATP-dependent Clp protease proteolytic subunit (Bacillus subtilis (strain 168)) (UniProt P80244) (assay: qHTS Assay for Activators of ClpP). Conditions: purified B. subtilis ClpP, FRET peptide cleavage, 20 min; series mostly up to 57.5 µM; activity change, negative = active: at the top concentration.
Chain of ATP-dependent Clp protease proteolytic subunit (Bacillus subtilis (strain 168)) (P80244 whole entry, looked up): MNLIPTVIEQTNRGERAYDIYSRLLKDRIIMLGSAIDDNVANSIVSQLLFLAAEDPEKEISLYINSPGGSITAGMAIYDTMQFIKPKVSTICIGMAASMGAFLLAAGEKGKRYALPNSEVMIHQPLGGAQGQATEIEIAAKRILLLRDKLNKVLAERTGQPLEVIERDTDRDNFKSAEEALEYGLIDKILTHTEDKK
Outline: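 Purified B. subtilis ClpP, 10 microg/mL final in Tris/HCl pH8 with KCl, BSA, glycerol and Tween-20, cleaved an Abz/nitrotyrosine-quenched decapeptide. Fluorescence (ex 320, em 430) was read at 0 and 20 min at room temperature. Delta was normalized to 5.8 microM ADEP and DMSO/no-enzyme controls.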
Note: the source files actives as falling curves though it sought activators and does not explain the sign; nearly all actives have a fitted effect of over 65% in size.
Potency is the fitted concentration of half-maximal effect.

Compound	activity change, negative = active	Potency
CSCCC(C(=O)NC(C)(C)C)n1c(-c2ccccc2)nc2ccccc21 (stereo not given)	-7.98% (inactive)	–
COc1cccc(-c2nc3nc(C)cc(C)n3c2NC2CCCCC2)c1	-3.3% (inactive)	–
CCCS(=O)(=O)NC(=O)C1(C)CCCN(C(=O)c2cc(C)on2)C1 (stereo not given)	-2.31% (inactive)	–
CNC(=O)/C(=C\C=C\c1ccccc1)NC(=O)c1ccc([N+](=O)[O-])cc1	-4.83% (inactive)	–
CCCOc1ccc(F)cc1-c1cc(C(=O)Nc2ccc(F)c(Cl)c2)[nH]n1	-24.4% (inactive)	–
CCOC(=O)C1(C)CCCN(C(=O)c2ccc(F)c(Cl)c2)C1 (stereo not given)	-9.57% (inactive)	–
O=S(=O)(NCCc1ccc(Cl)cc1)c1cccs1	1.05% (inactive)	–
CN(C(=N)N)c1ccc(/C=C2\C=Cc3ccccc32)cc1	0.827% (inactive)	–
c1ccc(Cc2c(-c3ccco3)nc3c4ccccc4ccn23)cc1	4.55% (inactive)	–
COc1ccc(Cn2ccnc2SCC(=O)NCc2ccco2)cc1	-2.28% (inactive)	–
CSc1ccccc1-c1nnc(NC(=O)c2ccc3c(c2)OCCO3)o1	4.31% (inactive)	–
Cc1cc(=O)oc2cc(NC(=O)C(C)Oc3ccccc3)ccc12 (stereo not given)	–	28.2 µM (active)
CCOCCC(=O)Nc1ccc2c(c1)c(=O)n(C)n2-c1ccc2ccccc2c1	-28.6% (inactive)	–
O=C(c1cc(C(=O)N2CCN(c3ccc(F)cc3)CC2)cc([N+](=O)[O-])c1)N1CCN(c2ccc(F)cc2)CC1	-2.08% (inactive)	–
Nc1ccc(/C=C/c2ccnc3ccccc23)c([N+](=O)[O-])c1	0.526% (inactive)	–
CN(C)C(=O)c1cccc(-c2cnc3c(NC=O)cc(-c4ccc(C(=O)N5CCOCC5)cc4)cn23)c1	-29.9% (inactive)	–
Cc1ccc(C2=C/C(=C\c3cccnc3)C(=O)O2)cc1	-1.52% (inactive)	–
CC(C)c1cc(C(=O)N(C)C2CCCN(Cc3ccccc3F)C2)n(C)n1 (stereo not given)	-0.736% (inactive)	–
COc1ccc(C(O)c2nc(-c3ccc4c(c3)OCO4)cs2)cc1 (stereo not given)	0.0628% (inactive)	–
O=C(Cn1c(-c2ccccn2)nc2ccccc21)NCCN1CCOCC1	–	28.2 µM (active)
Cc1cccc(NC(=O)CSc2nc(-c3ccco3)cc(C(F)(F)F)n2)c1C	-2.67% (inactive)	–
COC(=O)Cn1c(=NC(=O)c2cc(OC)c(OC)c(OC)c2)sc2cc(OC)ccc21	–	2.82 µM (active)
CC1(C(=O)Nc2cccc3c2CCCC3)CCN1C(=O)CCc1ccc(Cl)cc1Cl (stereo not given)	2.56% (inactive)	–
CCn1c(=O)c2cc(C(=O)Nc3cccc(C(C)=O)c3)sc2c2ccccc21	-5.57% (inactive)	–
Cc1ccc(-c2cn3c(n2)sc2cc(C(=O)NCCCc4ccccc4)ccc23)cc1	–	15.8 µM (active)

Compound	activity change, negative = active	Potency
CN(C)c1ccc(CSc2ccccc2)cc1	–	12.6 µM (active)
CCc1cc(C(=O)N(CC)CC(=O)Nc2c(F)cccc2F)sc1C	-1.44% (inactive)	–
O=c1cc(O)nc(SCc2ccccc2Cl)[nH]1	–	28.2 µM (active)
O=C(NNc1nc(N2CCCC2)nc(N2CCCC2)n1)c1ccccc1	0.913% (inactive)	–
Cc1ccc(Nc2ccc(C(N)=O)cc2[N+](=O)[O-])cc1	–	12.6 µM (active)
FC(F)(F)COc1nc(N2CCCCC2)nc(N2CCNCC2)n1	0.515% (inactive)	–
O=C(COC(=O)c1ncc(Cl)c(Cl)c1Cl)NNC(=O)c1ccccc1	-0.929% (inactive)	–
Cc1cc(Br)cn2c(Cc3ccccc3C(F)(F)F)c(-c3ccc(Cl)cc3)nc12	-2.87% (inactive)	–
Cc1cc(C)n2c(Nc3c(C)cccc3C)c(CCc3ccccc3)nc2n1	-7.95% (inactive)	–
CCOc1ccc(S(=O)(=O)NCCC(=O)NCC2CCCO2)cc1 (stereo not given)	-0.322% (inactive)	–
CCc1nc2c(OCc3cccc(OC)c3)cccn2c1N(C)C(=O)C(C)C	-4.33% (inactive)	–
CCOC(=O)c1c(C)c(C(=O)NCCc2ccc(S(N)(=O)=O)cc2)c(C)n1CC	-24.6% (inactive)	–
CCCNC(=O)C1(C)CCN1C(=O)C1(c2ccccc2)CC1 (stereo not given)	0.909% (inactive)	–
CN(CCC#N)c1ccc(C=O)cc1	-10.3% (inactive)	–
CCOC(=O)CC(=O)CSc1nc(-c2ccccc2)cc(-c2ccc(Cl)cc2)c1C#N	57.6% (inactive)	–
O=C1NCC(c2ccccc2)(c2ccccc2)C(=O)N1	-1.81% (inactive)	–
O=C(COC(=O)CNC(=O)c1ccco1)Nc1ccc(F)cc1	–	25.1 µM (active)
O=C(Nc1ccccc1-c1nnn(CC(=O)N2CCCc3ccccc32)n1)c1cccc(Cl)c1	–	20 µM (active)
O=c1oc2ccc(C#CC3(O)CCCCC3)cc2cc1-n1cc(-c2ccsc2)nn1	–	31.6 µM (active)
Cc1cccc(CN2Cc3cccc4c3[C@H](C=CC4)CC2=S)c1	-3.52% (inactive)	–
CC(C)c1cccc(-c2csc(C(O)c3ccccc3)n2)c1 (stereo not given)	-2.46% (inactive)	–
COC(=O)[C@]12CCCCC=C1N(Cc1ccc3c(c1)OCO3)C(=O)[C@H](CC(=O)NCc1cccs1)C2	-1.48% (inactive)	–
c1ccc(-c2ccc3c(c2)NC(C2Nc4cc(-c5ccccc5)ccc4O2)O3)cc1 (stereo not given)	-25.4% (inactive)	–
CCCNC(=O)C1(C)CCN(C(=O)c2cc(F)ccc2C)C1 (stereo not given)	0.883% (inactive)	–
COC(=O)c1ccc2nc(C3CCCCC3)c(Cc3cccc(F)c3)n2c1	-13.5% (inactive)	–
